PAX8 inh HTS: inhibitors of PAX8 transcriptional activity in RMG-I cells. inhibition, % at 12.6 µM. actives 1.2% (n = 360,000). AID 652154. RMG-I TPO-luciferase reporter, SteadyGlo, 24 h;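 active = mean replicate inhibition at least 60% with every replicate also reaching 60%; inconclusive = only one of the two criteria is met; inactive = mean below 60% and not all replicates reaching 60%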;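 note: luciferase light reporting Pax8 driven TPO promoter activity; plate controls were median of neutral control wells for no effect and mitoxantrone controls for full effect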
Shn3 inh set2: reduces Shn3 3'UTR luciferase signal in osteoblasts. Clone20 osteoblast Shn3 3'UTR firefly luciferase, 24 h. inhibition, % at 12.5 µM. actives 0.52% (n = 360,000). AID 588674;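 active = mean inhibition of at least 75% with every replicate also reaching 75%; inconclusive = mean inhibition at least 75% but some replicate below; inactive = mean inhibition below 75%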;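 note: 0% = median of neutral control wells and 100% = pilot-screen positive control compound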
aSyn UTR inh: MLPCN primary screen, SNCA 5' untranslated region; alpha-synuclein 5'UTR reporter, inhibitor activity; AID 1813; inhibition, % (tested at 7.5 µM); actives 0.82% (n = 300,000); in the data active = inhibition above about 60%; inconclusive = no clear call, values can overlap the other calls;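 note: H4 neuroglioblastoma cells stably carrying SNCA 5'UTR luciferase fusion; 0% = DMSO wells and 100% = positive control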
MITF TRPM1 inh: inhibitors of MITF-driven TRPM1 promoter in melanoma cells. SK-MEL-5 TRPM1 promoter luciferase, 24 h. inhibition, % at 12.5 µM. AID 488899. actives 0.83% (n = 330,000);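 active = mean inhibition across replicates of 60% or more, whatever share of single replicates reaches that level; inconclusive = some that reach 60%, reason not given; inactive = mean inhibition across replicates below 60%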
EBV LMP1 NFkB: inhibitors of Epstein-Barr LMP1-induced NF-kappaB reporter; LMP1-induced NF-kappaB luciferase reporter cells, luminescence; inhibition, % at 12.5 µM; actives 0.69% (n = 350,000); AID 504558; in the data active = inhibition above about 41%; inconclusive = no clear call, values can overlap the other calls;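 note: 0% = neutral control wells and 100% = reference inhibitor control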
The depositor's hits bear a star. Most compounds without a hit are left out; they make up all but 2.1% or so of the library.

What do the screens show for `C[C@H](CO)N1C[C@H](C)[C@@H](CN(C)Cc2ccc(Oc3ccccc3)cc2)Oc2c(NC(=O)CCCCCC(=O)Nc3ccccc3N)cccc2C1=O`?
PAX8 inh HTS: 63*

How did CN(C)c1cccc2c(S(=O)(=O)NCC3CCN(C(=O)C(=O)c4cc5ccccc5o4)CC3)cccc12 do in these assays?
PAX8 inh HTS: 62*

What do the screens show for `O=C(Nc1ccccc1)N1CCCCN2[C@H](C1)[C@@H](c1ccc(C#Cc3ccccc3)cc1)[C@@H]2CO`?
PAX8 inh HTS: 99*

Results for CCCOc1ccc(NC(=O)CC2C(=O)N(c3ccc(OCC)cc3)C(=S)N2C2CC2)cc1 (stereo not drawn) ?
PAX8 inh HTS: 8; Shn3 inh set2: 22; aSyn UTR inh: 50; MITF TRPM1 inh: 75*; EBV LMP1 NFkB: -5

Results for COC(=O)CSc1ncnc2c1sc1nc3c(cc12)COC(C)(C)C3 ?
PAX8 inh HTS: 14; Shn3 inh set2: -14; aSyn UTR inh: 31; MITF TRPM1 inh: 23; EBV LMP1 NFkB: 51*

How did COC(=O)C(CC#Cc1ccc2c(c1)[C@]1(C(=O)N2)[C@H](c2ccccc2OCCO)N2[C@H](c3ccccc3)[C@H](c3ccccc3)OC(=O)[C@H]2[C@@H]1C(=O)N1CCN(c2ncccn2)CC1)C(=O)OC do in these assays?
PAX8 inh HTS: 110*

What do the screens show for `COc1cc(OC)cc(C(=O)NNC(=S)NC(=O)c2cccnc2)c1`?
PAX8 inh HTS: -4; Shn3 inh set2: 4; aSyn UTR inh: -31; MITF TRPM1 inh: -7; EBV LMP1 NFkB: 7

How did O=C(CCS(=O)(=O)c1ccc(Cl)cc1)Nc1nc(-c2cccnc2)cs1 do in these assays?
PAX8 inh HTS: 18; Shn3 inh set2: 4; aSyn UTR inh: -25; MITF TRPM1 inh: 23; EBV LMP1 NFkB: 24

Results for CS(=O)(=O)c1nc(-c2ccc(F)cc2)cc(C(F)(F)F)n1 ?
PAX8 inh HTS: 40; Shn3 inh set2: 89*; aSyn UTR inh: -126; MITF TRPM1 inh: 97*; EBV LMP1 NFkB: -25

Results for O=C(Nc1ccc(Cl)cc1Cl)c1ccc2c(c1)OCCO2 ?
PAX8 inh HTS: -151; Shn3 inh set2: -68; MITF TRPM1 inh: -48; EBV LMP1 NFkB: 1

What do the screens show for `C=CCSc1nnc(NC(=O)c2ccc3c(c2)OCCO3)s1`?
PAX8 inh HTS: -55; Shn3 inh set2: -100; EBV LMP1 NFkB: 20

How did CC1Cc2cc(S(=O)(=O)N3CCC(C(=O)N(C)Cc4ccco4)CC3)ccc2N1C(=O)C1CCC1 (stereo not drawn) do in these assays?
PAX8 inh HTS: 61*; Shn3 inh set2: 27; aSyn UTR inh: 26; MITF TRPM1 inh: 11; EBV LMP1 NFkB: -1

How did C=CCn1c(O)c(N=NC(=S)Nc2cccc(C)c2)c2ccccc21 do in these assays?
PAX8 inh HTS: 0; Shn3 inh set2: 73; aSyn UTR inh: 94*; MITF TRPM1 inh: 7; EBV LMP1 NFkB: inconclusive

Results for COc1ccc2[nH]c(-c3cccc(F)c3)cc(=O)c2c1 ?
PAX8 inh HTS: -6; Shn3 inh set2: -20; aSyn UTR inh: 63*; MITF TRPM1 inh: 19; EBV LMP1 NFkB: -6

Results for O=C(NCCN1Cc2ccccc2C1=O)c1cccs1 ?
Shn3 inh set2: -22; aSyn UTR inh: -40; MITF TRPM1 inh: -25; EBV LMP1 NFkB: -8

Results for CC(=O)Oc1ccc(/C=C/c2nc3ccccc3c(=O)o2)cc1 ?
PAX8 inh HTS: 37; Shn3 inh set2: -24; aSyn UTR inh: 45; MITF TRPM1 inh: 3; EBV LMP1 NFkB: 36

How did CCCOc1ccc(Cl)cc1/C=C1/C(=O)ON=C1C do in these assays?
PAX8 inh HTS: -3; Shn3 inh set2: 7; aSyn UTR inh: -1; MITF TRPM1 inh: 26; EBV LMP1 NFkB: 2

Results for CCOC(=O)c1c(NC(N)=O)sc(C)c1C ?
Shn3 inh set2: -9; aSyn UTR inh: 34; MITF TRPM1 inh: 12; EBV LMP1 NFkB: 3

How did CN(C)/N=C/c1ccc(Sc2ccc([N+](=O)[O-])cc2[N+](=O)[O-])o1 do in these assays?
PAX8 inh HTS: 6; Shn3 inh set2: 12; aSyn UTR inh: -24; MITF TRPM1 inh: 3; EBV LMP1 NFkB: -14

How did C#CC[N+]1(CC#Cc2cccc(C)c2)CCCCC1 do in these assays?
PAX8 inh HTS: 25; Shn3 inh set2: 9; aSyn UTR inh: -21; MITF TRPM1 inh: -3; EBV LMP1 NFkB: 6

How did Cc1nnc(SCC(=O)N(C)c2c(N)n(Cc3ccccc3)c(=O)[nH]c2=O)n1Cc1ccccc1 do in these assays?
PAX8 inh HTS: -15; Shn3 inh set2: -8; aSyn UTR inh: 9; MITF TRPM1 inh: 13; EBV LMP1 NFkB: 5

What do the screens show for `O=C(O)c1cccc(-c2noc(-c3cccc(Cl)c3)n2)c1`?
PAX8 inh HTS: -28; Shn3 inh set2: 78; MITF TRPM1 inh: 92*; EBV LMP1 NFkB: 80*

What do the screens show for `C[C@H](CO)N1C[C@H](C)[C@@H](CN(C)C(=O)Nc2cccc3ccccc23)OCCCC[C@H](C)Oc2ccc(NS(=O)(=O)c3ccccc3)cc2C1=O`?
PAX8 inh HTS: 33

How did CC(=O)NC(c1ccc(C)cc1)c1cc([N+](=O)[O-])c2cccnc2c1O (stereo not drawn) do in these assays?
PAX8 inh HTS: 1; Shn3 inh set2: 45; aSyn UTR inh: 55; MITF TRPM1 inh: -6; EBV LMP1 NFkB: 26

Results for Cc1ccc(N2CC(C(=O)N3CCCCCC3)CC2=O)cc1 (stereo not drawn) ?
PAX8 inh HTS: 15; Shn3 inh set2: -1; aSyn UTR inh: 1; MITF TRPM1 inh: -19; EBV LMP1 NFkB: -4

How did CCCc1c(C(=O)Nc2ccc(N3CCOCC3)cc2)cnn1-c1ccccc1 do in these assays?
PAX8 inh HTS: 45; Shn3 inh set2: -1; aSyn UTR inh: -32; MITF TRPM1 inh: 1; EBV LMP1 NFkB: 2

How did CCn1cc(/C=C/C(=O)c2ccc(O)cc2)c(C)n1 do in these assays?
PAX8 inh HTS: -58; Shn3 inh set2: -12; aSyn UTR inh: -105; MITF TRPM1 inh: -50; EBV LMP1 NFkB: 6

What do the screens show for `Nc1nc(-c2ccc(F)cc2)cc(C(F)(F)F)n1`?
PAX8 inh HTS: -4; Shn3 inh set2: -3; aSyn UTR inh: 14; MITF TRPM1 inh: 15; EBV LMP1 NFkB: 1

How did CCOC(=O)CC1CCCCN1C(=O)c1cc(COc2cccc3cnccc23)on1 (stereo not drawn) do in these assays?
PAX8 inh HTS: 22; Shn3 inh set2: 89*; aSyn UTR inh: 2; MITF TRPM1 inh: 28; EBV LMP1 NFkB: 33

What do the screens show for `COc1ccc(S(=O)(=O)N(C)C[C@H]2Oc3ccc(NC(=O)Nc4ccc(C(F)(F)F)cc4)cc3C(=O)N([C@H](C)CO)C[C@@H]2C)cc1`?
PAX8 inh HTS: 94*; Shn3 inh set2: 57; MITF TRPM1 inh: 54; EBV LMP1 NFkB: -5

What do the screens show for `CC1(C)N=C(N)N=C(N)N1c1ccccc1`?
Shn3 inh set2: 3; aSyn UTR inh: 99*; MITF TRPM1 inh: 19; EBV LMP1 NFkB: 0

What do the screens show for `O=C(Nc1nc2c(s1)CCCC2)c1cc2n(n1)C(C(F)(F)F)CC(C1CC1)N2` (stereo not drawn)?
Shn3 inh set2: -33; aSyn UTR inh: -28; MITF TRPM1 inh: -40; EBV LMP1 NFkB: -4

How did COc1cccc(NC(=O)c2nc(S(C)(=O)=O)ncc2Cl)c1 do in these assays?
PAX8 inh HTS: 11; Shn3 inh set2: 97*; aSyn UTR inh: -26; MITF TRPM1 inh: 57; EBV LMP1 NFkB: -5

How did Cc1cnc(NC(=O)COc2ccccc2Cl)s1 do in these assays?
Shn3 inh set2: 63; aSyn UTR inh: 82*; MITF TRPM1 inh: 48; EBV LMP1 NFkB: 66*

Assay outcomes: PubChem BioAssay, Broad Institute
